Shown are actives, neighbours in structure and some others; about 10% of the full set was active somewhere.
IMPase cell inh – qHTS Assay for Identifying the Cell-Membrane Permeable IMPase Inhibitors; Inositol monophosphatase 1 (Rattus norvegicus), P97697; CHO-M1 cells, IP1 accumulation, HTRF TR-FRET ratio; inhibition (IP1 accumulation), % at 46.1 µM; 120,000 tested, under 10 active; AID 901, 2007; active = well fitted curve in the direction sought with a large enough effect in the signal ratio, not every such curve was filed as active; inconclusive = small, poorly fitted or top-dose-only effect, or a change in a side signal; inactive = no such curve, though single readings can be large or run the other way; the % refers to the signal ratio;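 also: cells stimulated with carbachol in lithium chloride buffer; plate controls were DMSO basal wells for no effect and reference inhibitor wells for full effect; higher means more IMPase inhibition seen as more IP1 and lower FRET ratio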
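Elevated IP1 in lysates lowers TR-FRET signal (665/620 ratio and 620 channel reported). Cells were CHO-M1, given carbachol (50 uM as added) plus 50mM LiCl, pH 7.4, 30 min, 37C; compounds titrated up to 46 uM; AC50 by Hill equation.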
ALDH1A1 block – qHTS Assay for Inhibitors of Aldehyde Dehydrogenase 1 (ALDH1A1); Aldehyde dehydrogenase 1A1 (Homo sapiens), P00352; Purified ALDH1A1, NADH fluorescence, propionaldehyde substrate; Potency, µM (highest dose often 75.3 µM), inactives show top-dose activity, negative = inhibition, actives largely listed as inhibitors; hit rate 7.3% among 220,000; AID 1030, 2008;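 also: potency is read from the fitted curve at half-maximal effect; plate controls were no enzyme wells and a reference inhibitor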
Target sequence (P00352 whole entry, looked up): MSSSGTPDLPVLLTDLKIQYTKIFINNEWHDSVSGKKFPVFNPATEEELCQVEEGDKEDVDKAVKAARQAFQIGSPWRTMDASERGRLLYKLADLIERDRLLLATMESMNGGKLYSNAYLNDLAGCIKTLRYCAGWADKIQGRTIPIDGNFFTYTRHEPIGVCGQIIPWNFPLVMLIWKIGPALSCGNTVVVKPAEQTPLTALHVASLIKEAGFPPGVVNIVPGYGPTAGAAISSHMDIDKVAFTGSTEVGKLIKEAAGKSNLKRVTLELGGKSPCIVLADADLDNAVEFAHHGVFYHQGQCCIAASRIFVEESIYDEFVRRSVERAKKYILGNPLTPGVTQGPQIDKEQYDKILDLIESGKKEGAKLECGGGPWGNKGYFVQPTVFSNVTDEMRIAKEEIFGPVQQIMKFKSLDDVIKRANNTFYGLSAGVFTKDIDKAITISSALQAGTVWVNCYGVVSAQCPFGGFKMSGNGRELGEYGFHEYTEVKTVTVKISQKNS
PNC inhibitor – High Content Assay for Compounds that inhibit the Assembly of the Perinucleolar Compartment; activity change (PNC), negative = inhibition, % at 10 µM; PC3M PTB-GFP, PNC prevalence imaging, 16 h; active compounds read low; hit rate 3.1% among 140,000;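 active = readout at or below -70, meaning at least 70% loss of cells showing the perinucleolar compartment, a nuclear body marking cancer cells; inconclusive = readout between -30 and a set limit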;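 also: plate controls were DMSO wells for no effect and camptothecin positive control wells for full effect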
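PC3M cells stably expressing PTB-GFP, 750–1000 cells/well, treated 16 h at 37 °C with compound (23 nl of library stock), in duplicate. After paraformaldehyde fixation and Hoechst stain, imaged at 20x; PNC prevalence scored by image analysis.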
LMNA splice mod – qHTS Assay for Modulators of Lamin A Splicing | HeLa LMNA splicing GFP/RFP minigene ratio, 48 h | Potency, µM (series often up to 46.1 µM), for inactives: at the highest dose ratio change, negative = inhibition, most hits filed as inhibitors | hit rate 0.01% among 200,000; active = well fitted inhibition curve with a large enough effect in the signal ratio, with a control signal flat, not every such curve was filed as active; inconclusive = small, poorly fitted or top-dose-only effect, or effect the other way, or a change in a side signal; the % refers to the signal ratio; also: potency is read from the fitted curve at half-maximal effect
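Read-out is the ratio of GFP to DsRed2 object intensity, acquired by 488 nm laser-scanning cytometry on HeLa lamin A-EGFP minigene reporter cells. Compound incubation 48 hrs at 37 °C in Opti-MEM with 2% FBS; DMSO 0.5% final.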
KinaseGlo FLuc – Counterscreen for Luciferase (Kinase-Glo TM) Inhibition; hit rate 0.28% among 200,000; Potency, µM (top dose mostly 38.3 µM), without a hit: at the highest dose activity change, negative = inhibition, most hits filed as inhibitors; Luciferin 4-monooxygenase (Photuris pensylvanica), Q27757; Kinase-Glo luciferase, ATP luminescence, 8 min; active = well fitted inhibition curve with a large enough effect; inconclusive = small, poorly fitted or top-dose-only effect; also: potency is read from the fitted curve at half-maximal effect; nearly all actives have a fitted effect of over 60% in size
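Kinase-Glo luciferase light output from ATP and luciferin was measured with 10 uM ATP, within the enzyme's linear range. Buffer: 50 mM imidazole pH 7.2, 50 mM KCl, 7 mM MgCl2, 0.01% Tween 20, 0.05% BSA; luminescence read after 8 min at ambient temperature.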
HPGD inh – qHTS Assay for Inhibitors of HPGD (15-Hydroxyprostaglandin Dehydrogenase); 15-hydroxyprostaglandin dehydrogenase [NAD(+)] (Homo sapiens), P15428; purified HPGD, NADH fluorescence kinetic, PGE2 substrate; Potency, µM, without a hit: at the top dose activity change, negative = inhibition, usual class: inhibitors; hit rate 4.3% among 150,000; AID 894, 2007; also: potency is read from the fitted curve at half-maximal effect
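NADH formation kinetics: reaction with 30 uM PGE2 and 1 mM NAD+ (final), 20 nM enzyme, Tris-HCl pH 8 with Tween 20, after 15 min compound preincubation at room temperature. Fluorescence change, last versus first of five reads.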
* hit, by the source's call; [ ] = dose if it differs, or a comment. Unless noted, calls follow the shape of the dose curve; as a rule, active = well fitted inhibition curve with a large enough effect (not every such curve was filed as active); inconclusive = small, poorly fitted or top-dose-only effect, or another doubt; inactive = no such curve, though single readings can be large or run the other way. Unless noted, % is scaled to controls: 0 for no effect and ±100 for the full control effect.

What do the screens show for `CC(C)Sc1nnc(NC(=O)CCc2ccccc2)s1`?
ALDH1A1 block: -1%; KinaseGlo FLuc: 0%

How did Cn1cc([N+](=O)[O-])c(C(=O)Nc2cc(Oc3ccccc3)cc([N+](=O)[O-])c2)n1 do in these assays?
ALDH1A1 block: inconclusive; PNC inhibitor: -125*; LMNA splice mod: inconclusive; KinaseGlo FLuc: -2%; HPGD inh: -24%

What do the screens show for `Cc1ccc(CNS(=O)(=O)c2ccc(F)c(C(=O)Nc3ccc(C)c(F)c3)c2)cc1`?
LMNA splice mod: -8%[46 µM]

How did CCOc1ccc(NC(=O)Nc2ccccc2C(N)=O)cc1 do in these assays?
ALDH1A1 block: 7%; KinaseGlo FLuc: 7.1µM*

How did Cc1ccc(C)c2c3c([nH]c12)-c1nonc1CC3 do in these assays?
IMPase cell inh: -1; ALDH1A1 block: 22µM*; PNC inhibitor: 11; LMNA splice mod: -12%; KinaseGlo FLuc: 3%; HPGD inh: -22%

What do the screens show for `CCC(=O)N1c2ccccc2CC1C(=O)NCCc1ccc(OC)c(OC)c1` (stereo not given)?
LMNA splice mod: 1%[46 µM]

Results for CCCCCC(=O)N(O)C1CC(=O)N(c2ccccc2)C1=O (stereo not given) ?
IMPase cell inh: -11; ALDH1A1 block: 0.79µM*; PNC inhibitor: 36; LMNA splice mod: inconclusive; KinaseGlo FLuc: 0%; HPGD inh: 16µM*

How did Cc1cc(C)cc(-n2ccnc2SCC(=O)Nc2nc3ccc(C)cc3s2)c1 do in these assays?
LMNA splice mod: 12%[46 µM]

How did CCN1C(=O)C(O)(CC(=O)c2ccccn2)c2ccccc21 (stereo not given) do in these assays?
IMPase cell inh: 10; ALDH1A1 block: inconclusive; PNC inhibitor: 27; LMNA splice mod: -6%; KinaseGlo FLuc: -3%; HPGD inh: -3%

How did COCCn1c(SCC(=O)Nc2ccc(Cl)c(S(=O)(=O)N(C)C)c2)nc2ccccc21 do in these assays?
IMPase cell inh: 2; ALDH1A1 block: 32µM*; PNC inhibitor: inconclusive; LMNA splice mod: inconclusive; KinaseGlo FLuc: -3%; HPGD inh: -17%

Results for CCOc1ccc(NC(=O)COn2nnc3ccc(S(=O)(=O)N4CCOCC4)cc32)cc1 ?
ALDH1A1 block: inconclusive; KinaseGlo FLuc: -2%

Results for CC1(C)CC(=O)C=C(OC(=O)c2ccc(Cl)cc2)C1 ?
IMPase cell inh: 11; ALDH1A1 block: 7%; PNC inhibitor: -15; LMNA splice mod: -4%; KinaseGlo FLuc: 5%; HPGD inh: 14µM*

What do the screens show for `COc1ncc2nc(-c3cn(C)c4ccccc34)c(=O)n(C[C@H]3CCCO3)c2n1`?
ALDH1A1 block: inconclusive; LMNA splice mod: 9%

Results for CCCN(CCC)S(=O)(=O)c1ccc(C(=O)N2CCCc3ccccc32)cc1 ?
IMPase cell inh: 7; ALDH1A1 block: 5%; PNC inhibitor: 19; LMNA splice mod: inconclusive; KinaseGlo FLuc: 0%; HPGD inh: -9%

What do the screens show for `CC(C)(C)c1cnnn1-c1ccc(NC(=O)c2ccc3c(c2)OCO3)cc1`?
IMPase cell inh: -14; ALDH1A1 block: 12µM*; PNC inhibitor: 3; LMNA splice mod: -12%; KinaseGlo FLuc: 2%; HPGD inh: -26%

What do the screens show for `S=c1[nH]nc(-c2ccccn2)n1/N=C/c1ccccc1`?
ALDH1A1 block: -15%; PNC inhibitor: inconclusive; LMNA splice mod: 4%; KinaseGlo FLuc: 1%; HPGD inh: inconclusive

What do the screens show for `Cc1c(C(=O)OCC(=O)NCc2ccc3c(c2)OCO3)cccc1[N+](=O)[O-]`?
ALDH1A1 block: 7.9µM*; PNC inhibitor: -11; LMNA splice mod: 7%; KinaseGlo FLuc: 1%; HPGD inh: -15%

Source: PubChem
